In ChEMBL document CHEMBL1961873, “Compounds: GSK PKIS; Assays: Nanosyn kinase panel” (2012) one finds inhibition data, which are given here for 11 compounds.

Test [1] concerns the target Dual specificity protein kinase CLK3 (Homo sapiens) (UniProt P49761). The conditions noted are these: at 1 µM.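 Further: each value is the mean inhibition of CLK3.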
The target in test [2] is Dual specificity tyrosine-phosphorylation-regulated kinase 1A (Homo sapiens) (UniProt Q13627). The conditions noted are these: at 0.1 µM.
Test [3] has the same target. The conditions noted are these: at 1 µM.
The target of test [4] is Dual specificity tyrosine-phosphorylation-regulated kinase 1B (Homo sapiens) (UniProt Q9Y463). The conditions noted are these: at 0.1 µM.
The target is the same in test [5]. The following applies: at 1 µM.
The target in test [6] is T1, Dual specificity tyrosine-phosphorylation-regulated kinase 2 (Homo sapiens) (UniProt Q92630).
T1 sequence (whole entry): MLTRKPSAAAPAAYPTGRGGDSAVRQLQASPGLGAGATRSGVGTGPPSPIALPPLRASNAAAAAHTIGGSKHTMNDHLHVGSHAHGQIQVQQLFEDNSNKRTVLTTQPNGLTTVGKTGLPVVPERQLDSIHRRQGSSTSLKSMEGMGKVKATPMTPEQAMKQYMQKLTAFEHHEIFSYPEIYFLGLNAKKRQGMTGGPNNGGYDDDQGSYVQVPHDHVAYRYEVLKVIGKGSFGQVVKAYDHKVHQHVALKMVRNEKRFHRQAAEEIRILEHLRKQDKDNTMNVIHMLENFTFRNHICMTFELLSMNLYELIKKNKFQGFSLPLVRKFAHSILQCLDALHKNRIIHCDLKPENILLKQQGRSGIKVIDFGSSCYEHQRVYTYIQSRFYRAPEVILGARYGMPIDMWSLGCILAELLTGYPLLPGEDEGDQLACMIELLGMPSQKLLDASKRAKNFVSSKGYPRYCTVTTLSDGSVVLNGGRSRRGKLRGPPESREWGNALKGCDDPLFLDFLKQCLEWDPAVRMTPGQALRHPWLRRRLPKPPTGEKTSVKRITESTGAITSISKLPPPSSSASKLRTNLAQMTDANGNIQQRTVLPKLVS
The conditions noted are these: at 0.1 µM.

Test [7] deals with T1, Dual specificity tyrosine-phosphorylation-regulated kinase 2 (Homo sapiens). The conditions noted are these: at 1 µM.
Test [8] has as its target Glycogen synthase kinase-3 alpha (Homo sapiens) (UniProt P49840). The conditions noted are these: at 0.1 µM.
The target is the same in test [9]. The following applies: at 1 µM.
Test [10] concerns the target Glycogen synthase kinase-3 beta (Homo sapiens) (UniProt P49841). The conditions noted are these: at 0.1 µM.
Test [11] shares this target. The following applies: at 1 µM.
Test [12] addresses Homeodomain-interacting protein kinase 1 (Homo sapiens) (UniProt Q86Z02). The following applies: at 0.1 µM.
The target is the same in test [13]. The following applies: at 1 µM.
The target of test [14] is T2, Homeodomain-interacting protein kinase 4 (Homo sapiens) (UniProt Q8NE63).
T2 sequence (whole entry): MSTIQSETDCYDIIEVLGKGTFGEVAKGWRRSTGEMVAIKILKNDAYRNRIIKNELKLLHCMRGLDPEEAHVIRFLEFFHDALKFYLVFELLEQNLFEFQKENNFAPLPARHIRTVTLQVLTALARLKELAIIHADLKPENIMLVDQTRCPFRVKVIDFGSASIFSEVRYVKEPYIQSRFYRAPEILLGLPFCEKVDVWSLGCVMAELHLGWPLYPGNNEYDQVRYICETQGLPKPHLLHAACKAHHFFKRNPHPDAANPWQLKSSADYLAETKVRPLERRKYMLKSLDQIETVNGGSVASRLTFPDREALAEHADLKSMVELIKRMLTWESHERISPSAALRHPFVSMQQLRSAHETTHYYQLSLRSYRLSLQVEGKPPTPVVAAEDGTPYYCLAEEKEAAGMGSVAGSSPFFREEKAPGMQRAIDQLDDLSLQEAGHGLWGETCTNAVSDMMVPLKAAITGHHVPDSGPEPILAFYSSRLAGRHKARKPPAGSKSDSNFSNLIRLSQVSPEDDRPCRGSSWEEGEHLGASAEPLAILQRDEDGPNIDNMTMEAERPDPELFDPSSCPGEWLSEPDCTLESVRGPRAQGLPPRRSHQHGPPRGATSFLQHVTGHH
The conditions noted are these: at 0.1 µM.

The target in test [15] is T2, Homeodomain-interacting protein kinase 4 (Homo sapiens). The following applies: at 1 µM.
Test [16] concerns the target Mitogen-activated protein kinase 9 (Homo sapiens) (UniProt P45984). The conditions noted are these: at 0.1 µM.
For test [17] the target is unchanged. The conditions noted are these: at 1 µM.
Test [18] concerns the target Mitogen-activated protein kinase 1 (Homo sapiens) (UniProt P28482). The following applies: at 0.1 µM.
The target is the same in test [19]. The following applies: at 1 µM.
Test [20] concerns the target Mitogen-activated protein kinase 3 (Homo sapiens) (UniProt P27361). The conditions noted are these: at 0.1 µM.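 Further: each value is a mean inhibition figure.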

Sequence of Mitogen-activated protein kinase 3 (Homo sapiens) (P27361 whole entry): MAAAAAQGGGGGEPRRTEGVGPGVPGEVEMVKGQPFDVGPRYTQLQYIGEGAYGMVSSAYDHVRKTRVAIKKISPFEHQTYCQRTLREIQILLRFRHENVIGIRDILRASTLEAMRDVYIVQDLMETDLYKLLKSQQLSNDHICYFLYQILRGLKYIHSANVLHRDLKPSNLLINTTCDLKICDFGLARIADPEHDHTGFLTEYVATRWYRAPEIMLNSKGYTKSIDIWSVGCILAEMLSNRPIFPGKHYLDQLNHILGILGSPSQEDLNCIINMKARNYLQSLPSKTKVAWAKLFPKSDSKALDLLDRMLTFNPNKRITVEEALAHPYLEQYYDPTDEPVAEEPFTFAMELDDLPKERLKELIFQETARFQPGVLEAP
Sequence of Mitogen-activated protein kinase 9 (Homo sapiens) (P45984 whole entry, looked up): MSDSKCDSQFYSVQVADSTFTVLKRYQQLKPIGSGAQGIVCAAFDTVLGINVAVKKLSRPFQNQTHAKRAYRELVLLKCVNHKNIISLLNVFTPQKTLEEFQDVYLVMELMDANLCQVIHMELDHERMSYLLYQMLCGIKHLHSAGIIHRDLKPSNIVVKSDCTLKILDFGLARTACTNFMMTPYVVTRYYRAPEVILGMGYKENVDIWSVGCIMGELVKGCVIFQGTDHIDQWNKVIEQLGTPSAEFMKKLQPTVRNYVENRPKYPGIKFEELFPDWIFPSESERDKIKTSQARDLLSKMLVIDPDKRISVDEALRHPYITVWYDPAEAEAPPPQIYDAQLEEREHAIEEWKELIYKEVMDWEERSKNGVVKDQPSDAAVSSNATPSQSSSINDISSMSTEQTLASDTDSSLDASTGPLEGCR
Sequence of Glycogen synthase kinase-3 alpha (Homo sapiens) (P49840 2-483 limits assumed): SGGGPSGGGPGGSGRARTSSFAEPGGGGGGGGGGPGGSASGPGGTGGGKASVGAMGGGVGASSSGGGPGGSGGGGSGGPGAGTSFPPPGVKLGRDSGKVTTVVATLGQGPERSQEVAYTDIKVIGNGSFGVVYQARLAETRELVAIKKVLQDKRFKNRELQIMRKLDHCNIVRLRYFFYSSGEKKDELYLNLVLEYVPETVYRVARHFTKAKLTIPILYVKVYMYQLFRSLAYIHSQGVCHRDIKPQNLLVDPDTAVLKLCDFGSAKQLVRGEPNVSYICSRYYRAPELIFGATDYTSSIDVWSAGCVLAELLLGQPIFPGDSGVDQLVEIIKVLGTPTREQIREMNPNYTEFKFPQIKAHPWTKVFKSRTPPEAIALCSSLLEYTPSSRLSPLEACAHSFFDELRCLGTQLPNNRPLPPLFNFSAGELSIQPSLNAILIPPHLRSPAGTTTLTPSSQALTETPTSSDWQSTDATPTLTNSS
Sequence of Glycogen synthase kinase-3 beta (Homo sapiens) (P49841 whole entry, looked up): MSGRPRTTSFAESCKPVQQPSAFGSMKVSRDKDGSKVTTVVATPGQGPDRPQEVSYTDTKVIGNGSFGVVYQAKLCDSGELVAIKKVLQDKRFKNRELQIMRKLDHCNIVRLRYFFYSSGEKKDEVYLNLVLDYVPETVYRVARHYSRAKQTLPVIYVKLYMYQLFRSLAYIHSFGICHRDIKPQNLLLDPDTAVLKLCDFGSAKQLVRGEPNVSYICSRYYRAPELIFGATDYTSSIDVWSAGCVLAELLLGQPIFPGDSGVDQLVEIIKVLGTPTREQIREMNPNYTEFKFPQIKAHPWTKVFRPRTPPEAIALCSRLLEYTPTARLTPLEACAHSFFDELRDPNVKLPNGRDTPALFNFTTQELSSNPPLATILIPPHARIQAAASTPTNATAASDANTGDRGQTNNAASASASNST
Sequence of Dual specificity tyrosine-phosphorylation-regulated kinase 1B (Homo sapiens) (Q9Y463 whole entry, looked up): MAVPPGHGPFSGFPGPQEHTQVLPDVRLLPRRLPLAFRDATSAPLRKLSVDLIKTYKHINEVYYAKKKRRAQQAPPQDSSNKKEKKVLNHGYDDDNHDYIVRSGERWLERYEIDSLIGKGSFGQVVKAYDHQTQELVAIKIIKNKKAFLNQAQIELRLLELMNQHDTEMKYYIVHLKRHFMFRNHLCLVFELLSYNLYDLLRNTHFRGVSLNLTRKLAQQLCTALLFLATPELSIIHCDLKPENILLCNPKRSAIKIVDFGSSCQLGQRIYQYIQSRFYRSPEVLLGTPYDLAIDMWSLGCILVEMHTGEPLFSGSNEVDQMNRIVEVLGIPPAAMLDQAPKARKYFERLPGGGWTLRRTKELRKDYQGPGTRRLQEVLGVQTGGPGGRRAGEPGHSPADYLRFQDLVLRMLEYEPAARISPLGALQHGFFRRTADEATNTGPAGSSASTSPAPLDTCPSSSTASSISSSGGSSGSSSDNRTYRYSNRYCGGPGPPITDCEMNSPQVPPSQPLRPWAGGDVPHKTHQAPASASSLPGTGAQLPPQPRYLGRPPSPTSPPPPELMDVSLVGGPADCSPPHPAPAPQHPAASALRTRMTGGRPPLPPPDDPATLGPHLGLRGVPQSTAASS
Sequence of Homeodomain-interacting protein kinase 1 (Homo sapiens) (Q86Z02 whole entry, looked up): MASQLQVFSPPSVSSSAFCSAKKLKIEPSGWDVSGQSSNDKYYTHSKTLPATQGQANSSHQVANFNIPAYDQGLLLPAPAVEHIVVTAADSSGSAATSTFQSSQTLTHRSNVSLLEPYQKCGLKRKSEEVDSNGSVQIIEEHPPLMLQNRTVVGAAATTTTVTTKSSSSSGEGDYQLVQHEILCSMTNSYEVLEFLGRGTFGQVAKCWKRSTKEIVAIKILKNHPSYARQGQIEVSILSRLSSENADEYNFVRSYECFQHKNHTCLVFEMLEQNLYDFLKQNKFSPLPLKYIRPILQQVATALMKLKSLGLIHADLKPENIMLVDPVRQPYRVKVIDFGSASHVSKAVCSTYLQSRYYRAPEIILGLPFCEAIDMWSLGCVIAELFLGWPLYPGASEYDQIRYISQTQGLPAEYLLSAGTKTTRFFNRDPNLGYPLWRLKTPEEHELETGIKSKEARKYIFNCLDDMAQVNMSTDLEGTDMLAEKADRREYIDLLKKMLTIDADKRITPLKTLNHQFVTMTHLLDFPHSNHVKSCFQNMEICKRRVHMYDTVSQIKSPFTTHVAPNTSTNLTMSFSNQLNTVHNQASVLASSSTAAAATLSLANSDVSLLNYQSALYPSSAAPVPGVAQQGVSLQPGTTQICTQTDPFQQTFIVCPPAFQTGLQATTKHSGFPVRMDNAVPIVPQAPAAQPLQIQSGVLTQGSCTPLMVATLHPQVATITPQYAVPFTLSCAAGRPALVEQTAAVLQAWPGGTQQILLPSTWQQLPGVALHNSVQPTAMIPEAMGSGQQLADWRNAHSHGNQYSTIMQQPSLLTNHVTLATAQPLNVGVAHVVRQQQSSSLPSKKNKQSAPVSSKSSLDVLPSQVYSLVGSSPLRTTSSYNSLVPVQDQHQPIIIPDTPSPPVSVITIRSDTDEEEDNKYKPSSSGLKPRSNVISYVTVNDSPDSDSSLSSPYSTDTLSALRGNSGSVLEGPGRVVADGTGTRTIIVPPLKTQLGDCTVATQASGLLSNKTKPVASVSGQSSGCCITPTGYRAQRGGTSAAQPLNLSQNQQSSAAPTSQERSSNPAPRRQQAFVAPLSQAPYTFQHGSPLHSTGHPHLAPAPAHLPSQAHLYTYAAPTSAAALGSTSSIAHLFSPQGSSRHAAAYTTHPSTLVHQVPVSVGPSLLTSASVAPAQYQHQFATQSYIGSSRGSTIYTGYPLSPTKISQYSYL
Sequence of Dual specificity protein kinase CLK3 (Homo sapiens) (P49761 whole entry, looked up): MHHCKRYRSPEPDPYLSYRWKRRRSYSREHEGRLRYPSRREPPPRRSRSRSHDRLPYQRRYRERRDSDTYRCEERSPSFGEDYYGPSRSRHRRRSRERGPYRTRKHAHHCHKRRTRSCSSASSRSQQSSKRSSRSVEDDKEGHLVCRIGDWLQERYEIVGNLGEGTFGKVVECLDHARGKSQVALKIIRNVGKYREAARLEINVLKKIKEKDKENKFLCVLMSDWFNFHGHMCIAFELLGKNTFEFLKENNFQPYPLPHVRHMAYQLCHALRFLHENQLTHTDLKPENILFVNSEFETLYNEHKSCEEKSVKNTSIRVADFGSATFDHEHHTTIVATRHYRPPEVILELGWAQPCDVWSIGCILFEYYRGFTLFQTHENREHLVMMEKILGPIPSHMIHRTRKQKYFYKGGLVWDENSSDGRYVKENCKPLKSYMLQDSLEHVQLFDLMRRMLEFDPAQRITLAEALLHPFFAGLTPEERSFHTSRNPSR
Sequence of Mitogen-activated protein kinase 1 (Homo sapiens) (P28482 whole entry): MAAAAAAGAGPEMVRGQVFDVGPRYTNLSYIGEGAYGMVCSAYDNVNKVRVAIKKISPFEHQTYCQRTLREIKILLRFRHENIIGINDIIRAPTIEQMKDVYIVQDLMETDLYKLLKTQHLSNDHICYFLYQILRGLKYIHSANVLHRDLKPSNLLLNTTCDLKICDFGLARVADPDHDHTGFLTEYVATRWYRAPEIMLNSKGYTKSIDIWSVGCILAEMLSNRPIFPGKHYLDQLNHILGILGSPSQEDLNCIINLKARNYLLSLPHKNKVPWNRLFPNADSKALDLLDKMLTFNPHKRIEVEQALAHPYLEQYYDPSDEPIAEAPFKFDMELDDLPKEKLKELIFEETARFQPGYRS

Usually inhibition stands for the relative decrease from the control value, in per cent. In the case of `NS(=O)(=O)c1ccc(N/N=C2\C(=O)Nc3ccc(C(=O)NCCc4c[nH]cn4)cc32)cc1`, the inhibition in test [1] was determined as 24.2%; in test [2], 6.64%; in test [3], 30.6%; in [4], 5.35%; in test [5] it was 31.5%; in test [6], 6.85%. The inhibition in [7] worked out at 33.4%; in [8], 50.7%; in test [9], 86.8%; in test [10], 51%; in test [11], 86.6%; in test [12], 9.13%. Moreover, the inhibition worked out at 48.9% in [13]; 3.77% in [14]; 20.2% in test [15]; 3.56% in [16]; 9.28% in test [17]; 1.92% in test [18]. Also, the figures for the inhibition in test [19] and in test [20] were 17.6% and 5.33%, respectively.
Turning to `COc1cc(C=NNc2ncnc3c2cnn3-c2ccccc2)ccc1O`, the inhibition was determined as 9.46% in test [1]; 4.3% in test [2]; 28.8% in test [3]; 1.97% in [4]; 11% in test [5]; 5.08% in test [6]. In addition, the inhibition in [7] worked out at 23.7%; in [8] it was 47.7%; in test [9] it was 79.2%; in [10], 41.6%; in test [11], 78.1%; in [12] it was 3.83%. The inhibition in test [13] was 28.3%; in test [14], 10.8%; in [15], 39.6%; in [16], 2.12%; in test [17] it was 6.67%; in test [18], 2.39%. Moreover, the inhibition was determined as 2.08% in [19] and 1.28% in test [20].
Consider `Cn1cc(C=C2C(=O)Nc3cccnc32)c2ccccc21`, for which the inhibition is -1.26% in test [1]; 2.68% in test [2]; 10.6% in [3]; 0.78% in [4]; 4.49% in test [5]; 2.52% in test [6]. Further, the inhibition in [7] is 4.08%; in [8], 4.33%; in test [9] it was 12.2%; in [10], 3.54%; in test [11], 8.9%; in [12], -0.99%. The inhibition in test [13] was 13.8%; in [14] it was 1.64%; in test [15] it was 15.2%; in test [16], 3.04%; in test [17] it was 6.24%; in test [18], 2.02%. Also, the inhibition in test [19] came out at 2.73%; in [20], 2.22%.
As for `COc1ccc2cc(-c3c(-c4ccncc4)nc(-c4ccc([S+](C)[O-])cc4)n3C)ccc2c1` (configuration not stated), the inhibition was 0.67% in test [1]; 0.49% in [2]; 3.52% in [3]; -0.23% in test [4]; 0.37% in [5]; 3.31% in [6]. Moreover, the inhibition is 1.71% in test [7]; 4.07% in test [8]; 11.5% in test [9]; 2.47% in test [10]; 9.29% in [11]; -1.81% in test [12]. Further, the inhibition is 1.99% in [13]; 0.14% in test [14]; -0.51% in [15]; 1.55% in test [16]; 4.27% in test [17]; 1.94% in test [18]. In addition, the inhibition was 2.54% in test [19] and 4.68% in test [20].
With `Cc1cc(O)cc(C)c1/C=C/c1cncc(-c2nn[nH]n2)c1`, the inhibition was -1.62% in [1]; 1.17% in test [2]; 2.98% in test [3]; -1.94% in [4]; -1.27% in [5]; 2.24% in test [6]. The inhibition is 3.95% in test [7]; -2.04% in test [8]; 3.03% in [9]; -2.15% in [10]; 2.36% in test [11]; -4.42% in test [12]. Besides, the inhibition was -1.96% in test [13]; 1.12% in test [14]; 3.32% in test [15]; 7.47% in test [16]; 9.2% in test [17]; 4.59% in [18]. The inhibition in test [19] amounted to 5.51%; in test [20], 4.38%.
Regarding `COc1cc2ncn(-c3cc(O[C@H](C)c4ccccc4Cl)c(C(N)=O)s3)c2cc1OC`, the inhibition in test [1] is 7.93%; in test [2], -0.27%; in test [3] it was 3.73%; in test [4], -0.01%; in [5], 0.14%; in [6], 2.5%. Also, the inhibition worked out at 5.55% in test [7]; 5.34% in test [8]; 19.8% in test [9]; 5.07% in test [10]; 23% in test [11]; 3.82% in test [12]. The inhibition in [13] was found to be 12.1%; in test [14], 11.2%; in test [15] it was 30.2%; in test [16], 2.72%; in test [17], 3.88%; in [18], 5.57%. For the same compound, the inhibition in [19] is 4.8%; in [20], 2.92%.
On to `O=C1Nc2ccc(C(=O)c3ccco3)cc2C1=Cc1cc(Cl)c(O)c(Cl)c1`, for which the inhibition was found to be 63.8% in test [1]; 40.5% in [2]; 78.3% in [3]; 47.4% in test [4]; 81.5% in [5]; 3.34% in test [6]. The inhibition in [7] worked out at 13.4%; in test [8], 24.5%; in test [9] it was 70.1%; in [10], 31.1%; in test [11], 75.8%; in test [12] it was 14%. Also, the inhibition turned out to be 54.1% in test [13]; 4.69% in test [14]; 32.9% in test [15]; 2.31% in test [16]; 6.22% in test [17]; 2.44% in test [18]. The inhibition stood at 4.55% in [19] and 1.44% in test [20].
For `O=C1NC(=O)C(c2ccc(Cl)cc2)=C1Nc1ccc(Cl)c(C(=O)O)c1`, the inhibition in test [1] was 4.58%; in [2], 3.92%; in test [3], 17.2%; in test [4] it was 3.26%; in test [5], 8.51%; in test [6], -2.12%. Moreover, the inhibition in test [7] is -1.19%; in test [8], 21.4%; in test [9], 72.1%; in [12], 2.13%; in [13] it was 4.29%; in test [14], 1.76%. Further, the inhibition in test [15] was 1.98%; in test [16], 0.98%; in test [17], 5.72%; in test [19], -5.59%; in test [20], -1.99%.
`NCc1ccc(-c2nc(-c3ccc(Cl)c(O)c3)c(-c3ccncc3)[nH]2)cc1`: the inhibition in [1] was determined as 3.14%; in [2] it was 3.51%; in test [3], 3.85%; in [4], 4.36%; in test [5], 3.42%; in test [6] it was 0.33%. Also, the inhibition in test [7] turned out to be 0.81%; in test [8], 4.59%; in test [9] it was 32.5%; in [10], 16.9%; in [11], 65.4%; in test [12], 0.11%. For the same compound, the inhibition is 5.53% in [13]; 0.99% in test [14]; 8.45% in test [15]; 4.51% in [16]; 15.8% in test [17]; -0.32% in test [18]. The inhibition worked out at 0.67% in test [19] and 0.94% in [20].
As for `Cc1ccc(NC(=O)c2ccnc(N3CCCC3)c2)cc1-c1ccc(C(=O)NCC2CC2)cc1`, the inhibition in [1] was -1.68%; in test [2] it was 0.13%; in test [3], 4%; in test [4], -2.86%; in [5], -0.97%; in test [6] it was 2.77%. The inhibition is 3.11% in test [7]; 1.33% in test [8]; 5.65% in [9]; 0.07% in test [10]; 3.68% in test [11]; -4.3% in test [12]. The inhibition is -2.16% in [13]; -1.31% in [14]; 2.09% in [15]; 2.66% in [16]; 6.82% in test [17]; 4.25% in test [18]. Moreover, the inhibition in [19] is 6.09%; in test [20], 2.96%.
Regarding `COc1ccc(-c2nn3ncccc3c2-c2ccnc(Nc3ccc(Cl)c(C(F)(F)F)c3)n2)cc1`, the inhibition in test [1] was 0.49%; in test [2], -0.17%; in test [3], 2.05%; in test [4], -1.42%; in test [5] it was 0.89%; in [6], 1.06%. The inhibition is 1.84% in test [7]; 2.46% in [8]; 3.98% in test [9]; 1.3% in test [10]; 4.05% in test [11]; -0.18% in [12]. Further, the inhibition in test [13] was -0.9%; in test [14] it was 1.05%; in test [15], 1.36%; in test [16], 1.72%; in [17], 4.38%; in [18], 3.47%. Besides, the inhibition in [19] is 3.46%; in [20], 4.84%.
